Assay outcomes: PubChem, National Center for Advancing Translational Sciences (NCATS)
TDP1 cell noCPT – qHTS for Inhibitors of human tyrosyl-DNA phosphodiesterase 1 (TDP1): qHTS in cells in absence of CPT; DT40 Tdp1-/- hTDP1 cells, no CPT, ATP luminescence, 48 h; Potency, µM (doses to about 46.2 µM), for inactives: at the highest dose activity change, negative = growth inhibition, hits mostly inhibitors; 420,000 tested, 15% active; AID 686978, 2013; further: nearly all actives have a fitted effect of over 55% in size
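Chicken DT40 Tdp1-/- cells stably complemented with human TDP1 were seeded at 400 cells/well with DMSO in place of 20 nM camptothecin. After compound pinning, cells grew at least 48 hr at 37 °C; viability read by CellTiter-Glo luminescence.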
ALOX12 inh – inhibitors of human 12S-lipoxygenase ALOX12. Potency, µM (highest dose often 108 µM), for the others: at the highest dose activity change, negative = inhibition, most hits filed as inhibitors. 580,000 tested, 1.1% active. purified 12hLO, xylenol orange hydroperoxide absorbance. P18054
Target sequence (P18054 whole entry, looked up): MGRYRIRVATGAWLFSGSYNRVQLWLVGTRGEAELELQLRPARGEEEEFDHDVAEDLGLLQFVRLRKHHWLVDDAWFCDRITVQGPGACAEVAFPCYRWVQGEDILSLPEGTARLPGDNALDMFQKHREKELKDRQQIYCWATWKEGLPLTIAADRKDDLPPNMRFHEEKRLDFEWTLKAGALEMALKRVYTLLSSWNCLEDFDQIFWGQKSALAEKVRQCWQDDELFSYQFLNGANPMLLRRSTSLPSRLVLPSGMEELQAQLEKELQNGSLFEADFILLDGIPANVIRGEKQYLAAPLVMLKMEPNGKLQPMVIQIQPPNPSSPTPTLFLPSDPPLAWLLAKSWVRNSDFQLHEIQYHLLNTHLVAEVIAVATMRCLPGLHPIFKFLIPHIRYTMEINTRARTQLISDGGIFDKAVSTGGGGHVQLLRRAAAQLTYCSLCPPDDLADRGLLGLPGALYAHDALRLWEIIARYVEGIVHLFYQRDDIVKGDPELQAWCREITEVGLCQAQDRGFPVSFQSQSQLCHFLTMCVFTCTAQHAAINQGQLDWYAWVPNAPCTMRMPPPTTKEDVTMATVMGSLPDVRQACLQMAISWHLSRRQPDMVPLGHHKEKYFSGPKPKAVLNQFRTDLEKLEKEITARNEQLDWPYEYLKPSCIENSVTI
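Purified human 12hLO (150 nM final) in 25 mM Hepes, 0.01% Triton X-100, pH 7.0 was preincubated 15 min at room temperature with compound. Then 40 uM arachidonic acid was added, 30 min. Hydroperoxide was read by Fe-XO absorbance ratio 573/405 nm.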
ELG1 DNA repair – ELG1-dependent DNA repair inhibition; HEK293T ELG1-luciferase reporter, luminescence, 16 h; DNA damage induced by 5-fluorouridine; Potency, µM (highest dose often 46.1 µM), for inactives: at the top dose activity change, negative = inhibition, actives largely listed as inhibitors; 330,000 tested, 2.3% active; further: nearly all actives have a fitted effect of over 55% in size
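Step one: seed 2,000 cells per well. Step two: pin-transfer compound or DMSO alongside 5-fluorouridine. Step three: incubate 16 hr, 37 °C, 5% CO2. Step four: add ONE-Glo, wait 30 min, read luminescence.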
Gal4-VP16 FLuc – Gal4-VP16 reporter inhibition counter-screen; Potency, µM (titrated, usually from 53.6 µM), without a hit: at the top dose activity, negative = inhibition, usual class: inhibitors; Drosophila S2 Gal4-VP16 UAS-luciferase, luminescence, 20 h; AID 2546; 310,000 tested, 3.5% active;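 further: Gal4-VP16 expression switched on by copper sulfate through the metallothionein promoter; nearly all actives have a fitted effect of over 50% in size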
RORg inh – ROR gamma (mouse) transcription inhibition; Potency, µM (doses to about 53.6 µM), for inactives: at the top dose activity change, negative = inhibition, most hits filed as inhibitors; Drosophila S2 Gal4-RORgamma UAS-luciferase reporter, 20 h; 310,000 tested, 5.4% active; P51450; further: nearly all actives have a fitted effect of over 60% in size
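Read-out: Photinus luciferase luminescence; inhibitors lower reporter signal. Insect Schneider cells with Gal4-ROR gamma fusion under metallothionein promoter, UAS reporter; 700 uM final copper sulfate induction, 20 hr, ambient temperature.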
TDP1 cell CPT – growth inhibition of DT40 Tdp1-/-;hTDP1 cells with camptothecin (screen for TDP1 inhibitors). chicken DT40 Tdp1-/-;hTDP1 cells + 20 nM CPT, ATP luminescence, 48 h. Potency, µM (doses to about 46.2 µM), without a hit: at the top dose activity change, negative = growth inhibition, hits mostly inhibitors. 420,000 tested, 12% active; further: nearly all actives have a fitted effect of over 55% in size
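Chicken DT40 Tdp1-/- cells stably complemented with human TDP1 were seeded at 400 cells/well in medium containing 20 nM camptothecin, exposed to pin-transferred compounds, and grown at 37 °C for at least 48 hr. Viability was read as ATP luminescence.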
An asterisk follows results filed as active; u = inconclusive; x = not tested or not shown; ! = not active in a repeat; [ ] = dose if it differs, or a comment. In the library only some 15% were active in any assay of this set; here they are far more common. The call rests on the fitted dose curve; in most records, active means well fitted curve in the direction sought with a large enough effect; inconclusive means small, poorly fitted or top-dose-only effect, or another doubt; inactive means no such curve, though single readings can be large; an effect the other way counts as inactive or inconclusive. On the % scale 0 is the no-effect control and ±100 the full control effect; potency means the concentration at half of the fitted maximal effect.

SMILES | TDP1 cell noCPT | ALOX12 inh | ELG1 DNA repair | Gal4-VP16 FLuc | RORg inh | TDP1 cell CPT
CC(C)CCN1CCC2(COc3ccncc3[S+](=O)([O-])N2)C1 (stereo unspecified) | x | 5%[6.33 µM] | x | x | x | x
COc1ccc2c(c1)C1(CCN(S(=O)(=O)c3ccc(C)cc3)C1)C(=O)N2C (stereo unspecified) | x | -10% | x | x | x | x
Cc1ccccc1N1C(=O)/C(=C/c2ccco2)C(=O)NC1=S | x | x | -4% | -18% | -22% | x
Cc1cc(N2C(=O)CC(N3CCC(n4c(=O)[nH]c5ccccc54)CC3)C2=O)no1 (stereo unspecified) | u | u | 10% | -2% | 3.2µM* | u
C=C(C)CN1CC[C@]23c4c5ccc(O)c4O[C@H]2c2[nH]c4ccccc4c2C[C@@]3(O)C1C5 | x | x | x | -20% | -5% | x
O=C(c1ccc(F)cc1)N1C[C@@H]2C[C@H](C1)c1c(/C=C/c3ccc(Cl)cc3)ccc(=O)n1C2 | x | 9% | x | x | x | x
COc1cccc2c1C(=O)c1c(O)c3c(c(O)c1C2=O)CC(O)(C(C)=NO)CC3OC1CC(N)C(O)C(C)O1 (stereo unspecified) | 0.18µM* | 1% | x | x | x | 0.21µM*
OCCN1CCN(CCCN2c3ccccc3Sc3ccc(C(F)(F)F)cc32)CC1 | 18µM* | u | -9% | u | -5% | 16µM*
CCC(OC(C)=O)C(CC(C)NC)(c1ccccc1)c1ccccc1 (stereo unspecified) | 25µM* | x | x | x | x | 22µM*
Cc1ccccc1CN1CCc2nc(N3CCN(c4ccccn4)CC3)ncc2C1 | u | -26% | x | x | x | u
O=C(c1sc2cc(F)ccc2c1Cl)N1CCC2(CC1)OCCO2 | x | 7% | x | x | x | x
Cc1sc2c(c1C)C(c1ccc(F)cc1)=NCC(=O)N2CC(=O)Nc1ccccc1 | x | -6% | x | x | x | x
Cn1nc(C2CCCCC2)cc1[C@H]1CN2CC[C@H]1C[C@@H]2CNC(=O)NCc1ccccc1 | x | 19% | x | x | x | x
COc1ccc(OC)c(-n2c(O)c(C=NCc3ccc4c(c3)OCO4)c(=O)[nH]c2=O)c1 | -8% | -9% | 2% | -4% | 12%[10 µM] | 6%
Cn1nc(-c2ccc(F)cc2)cc1[C@H]1CN2CC[C@H]1C[C@@H]2CNC(=O)c1ccc2c(c1)OCO2 | x | 26% | x | x | x | x
C=C(C)CN1CC[C@@]23c4c5ccc(O)c4O[C@H]2c2[nH]c4ccccc4c2C[C@]3(O)[C@@H]1C5 | 27µM* | 15% | x | 28µM* | -39% | -105%
Cc1cccc(OCC(=O)N2CCC3(CC2)c2nccn2-c2ccccc2CN3C)c1 | x | 44% | x | x | x | x
Cc1[nH]c2ccccc2c1C(=O)C(C)NC(C)c1ccc(F)c(F)c1 (stereo unspecified) | x | 15% | x | x | x | x
CCc1cccc(CC)c1N(COC)C(=O)CCl | u | -7% | x | 12% | 13% | 21µM*!
CCC(c1nnnn1C1CCCCC1)N1CCC2(CC1)C(=O)NCN2c1ccccc1 (stereo unspecified) | u | -22% | x | x | x | u
CN(C)CC/C=C1/c2ccccc2Sc2ccc(Cl)cc21 | 29µM*! | u | 10% | 6% | 3% | u
COc1cc(C2c3cc4c(cc3C(OC(C)=O)[C@H]3COC(=O)C23)OCO4)cc(OC)c1OC (stereo partly specified) | 0.033µM* | x | x | -9% | 1% | 1µM*
CC(C)C[C@H]1CN(CCCC[C@H]2CNC(=O)C(=O)N2CCC2CCCCC2)C(=O)C(=O)N1CCC1CCCCC1 | 21µM* | 0% | x | x | x | u
CC(C)C(=O)Nc1ccc([N+](=O)[O-])c(C(F)(F)F)c1 | 13µM* | -13% | -29% | u | u | 13µM*
COC(=O)C1=C(N)Oc2cc(C)oc(=O)c2C12C(=O)Nc1ccccc12 (stereo unspecified) | 16µM* | 100% | 6% | 3% | 10% | u
SMILES | TDP1 cell noCPT | ALOX12 inh | ELG1 DNA repair | Gal4-VP16 FLuc | RORg inh | TDP1 cell CPT
O=C(C1CCOCC1)N1CCC2(CC1)NCc1ccccc1-n1ccnc12 | x | 16% | x | x | x | x
ClCCN(CCCl)c1ccc(-n2cnc3c(Cl)ncnc32)cc1 | 6.5µM* | -1% | x | x | x | 6.5µM*
COCCNP(=O)(c1ccccc1)c1nc2ccccc2s1 (stereo unspecified) | x | x | 14% | 10% | 7% | x
CN(C(=O)CNC(=O)OCc1ccccc1)c1ccc(Br)cc1C(=O)c1ccccc1Cl | 2.3µM* | -19% | -19% | -12% | u | 3.3µM*
CCCCN1C(=O)/C(=C/C=C/c2ccco2)C(=O)NC1=S | -12% | 6.3µM* | 1% | 2% | 1% | -26%
O=C1NC(=S)NC(=O)C1=Cc1cccc2cc3ccccc3cc12 | 2.6µM* | -27% | u | 6% | -31% | 5.2µM*
COc1ccc(N2C(=O)/C(=C/c3ccc(C)o3)C(=O)NC2=S)c(OC)c1 | u | u | u | 2% | -31% | 21µM*
CCc1ccccc1N1C(=O)/C(=C/c2ccc(N3CCN(C)CC3)o2)C(=O)NC1=S | u | u | -9% | -4% | 8% | -26%
c1ccc(-c2ccncc2)cc1 | -1% | 2% | 10% | x | x | 7%
CC(C)c1ccc(N2C(=O)NC(=O)/C(=C/C=C/c3ccco3)C2=O)cc1 | 4.6µM* | 45µM* | u | 13µM* | -99% | 5.2µM*
